# Hit rate of the full screen: of about 4,900 compounds, about 2,000 (41%) were called active.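 How the source made its calls: active means thallium signal drop beyond 5 SD of the untreated control mean, on both duplicate plates; inactive means the rest.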 So high a share suggests a set chosen from earlier hits. Not all results are given here.
# Test: nonspecific activity without KCNK9 expression – cell-based, second counter screen, non-induced KCNK9-HEK293, counter-screen for KCNK9 inhibitor project, confirmation (AID 492997);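 on inhibition: plate controls were buffer only IC0 wells for no effect and SID17386958 at its maximal inhibitory level for full effect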
# Settings: non-induced KCNK9-HEK293, FluxOR thallium flux, at 10 µM; stronger effect = higher value
row,Compound,inhibition
1,COc1cccc2sc(NNC(=O)c3nc4ccccc4s3)nc12,inactive
2,COc1ccc(-c2oc(/N=C/N3CCCC3)c(C#N)c2-c2ccc(OC)cc2)cc1,inactive
3,O=S(=O)(Nc1cccc(Oc2ccc(Cl)cc2)n1)c1ccc(F)cc1,inactive
4,Cc1ccccc1CSc1nnc(CCCCCNC(=O)OC(C)(C)C)o1,22% (active)
5,CCCN1C(=O)C(Cc2nc3ccccc3c(=O)n2-c2ccccc2)c2cc(C)ccc21 (centres undefined),37.5% (active)
6,CCCC1=Nc2cc(C(=O)NCc3ccco3)ccc2Sc2ccccc21,39.5% (active)
7,CCN(CC)S(=O)(=O)c1ccc(N(C)Cc2ccc(C(F)(F)F)cc2)nc1,39.5% (active)
8,O=C(NC1Cc2ccccc2C1)c1cc(COc2cccc(C(F)(F)F)c2)on1,28% (active)
9,CCOc1ccc(C2c3[nH]c4ccccc4c3CCN2Cc2cccn2-c2ncccn2)cc1 (centres undefined),25.5% (active)
10,Clc1ccc(Cl)c(Oc2ccc(Oc3nc(Cl)ccc3Cl)cc2)n1,inactive
11,O=C(C[C@H]1C(=O)N(c2ccc(F)c(F)c2)C[C@@H]1Cc1ccccc1)Nc1ccccc1,37% (active)
12,CC(C)C(=O)Nc1cccc(NC(=S)NC(=O)C(c2ccccc2)c2ccccc2)c1,24% (active)
13,O=C1c2ccccc2S(=O)(=O)N1CC(O)Cn1c2ccccc2c2ccccc21 (centres undefined),inactive
14,CCn1cnc2scc(-c3ccc(C)c(C)c3)c2c1=O,inactive
15,COc1ccc(C(=O)NN2C(=O)C3C(c4ccccc4)C=CC(c4ccccc4)C3C2=O)cc1 (centres undefined),inactive
16,O=[N+]([O-])/C=C/c1ccc2c(ccn2Cc2ccccc2)c1,44.5% (active)
17,O=C(COC(=O)/C(=C/c1cccs1)c1cccs1)NCc1ccccc1Cl,31% (active)
18,COc1cccc(NC(=S)N(CCc2c(C)[nH]c3ccccc23)Cc2ccco2)c1,30% (active)
19,N#Cc1nc(Cc2cccc3ccccc23)oc1NCc1ccc2c(c1)OCO2,53.5% (active)
20,CCCCN(Cc1ccccc1)C(=O)C1CCN(Cc2sccc2C)CC1,inactive
21,CCC/C=C(\CCC)C(NC(=O)Cc1ccccc1)c1ccc(C(=O)OC)cc1 (centres undefined),53% (active)
22,Cc1cccc2cc(CN(Cc3nnnn3Cc3ccccc3)C3CCCC3)c(=O)[nH]c12,inactive

row,Compound,inhibition
1,COc1ccc(C(CCN(Cc2ccc(OC)c(OC)c2)C(=O)CCl)c2ccccc2)cc1 (centres undefined),inactive
2,CC1=CC(C)(C)N(C(=O)CSc2nnc(-c3ccccc3)o2)c2ccc(C)cc21,inactive
3,COc1ccc(C(=O)C2CCCN(C(=O)c3cc(C)on3)C2)cc1F (centres undefined),inactive
4,O=C(Nc1ccc(Br)c2cccnc12)c1ccc(Cn2cc([N+](=O)[O-])cn2)o1,31% (active)
5,COC(=O)c1sc(-c2ccc(C(C)(C)C)cc2)cc1NC(=O)/C=C/C(=O)O,inactive
6,O=C(Nc1ccc(Oc2ccccc2)cc1)c1ccco1,39.5% (active)
7,Cc1ccc(OS(=O)(=O)c2ccc(-c3csc(C)n3)s2)c(C)c1,inactive
8,COc1cccc(CN(C)C(=O)CC23CC4CC(CC(C4)C2)C3)c1OC,inactive
9,O=[N+]([O-])c1ccc(N2CCN(CC(O)COc3ccccc3)CC2)cc1 (centres undefined),inactive
10,CN(C)c1ccc(C(CNC(=O)c2ccc(F)cc2)c2c[nH]c3ccccc23)cc1 (centres undefined),39% (active)
11,COc1ccc(C(=O)C2CCCN(Cc3ccc4nonc4c3)C2)c(C)c1 (centres undefined),inactive
12,Cc1ccc(-c2csc(NCCc3nc4cc(Cl)c(Cl)cc4n3CCOCCO)n2)cc1,36% (active)
13,Cc1ccc(OCc2cc(C(=O)N(C)CCc3ccccc3)no2)cc1C,inactive
14,COc1cc(Cl)c(S(=O)(=O)N2CCN(Cc3ccc4c(c3)OCO4)CC2)cc1Cl,inactive
15,COc1cccc(-c2cnc(OC(C)(C)C)nc2OC(C)(C)C)c1,inactive
16,CN(CCOc1ccccc1)C(=O)c1cc(COc2c(F)cccc2F)on1,inactive
17,CCCSc1nc(NCc2ccco2)c2c3c(sc2n1)COC(C)(CC)C3 (centres undefined),38.5% (active)
18,COc1ccc(-c2n[nH]c3c2CN(C(=O)c2ccc(F)cc2)CC3)cc1,inactive
19,Cc1ccc2c(c1)N(C(=O)CCC(=O)N1CCc3ccccc3C1)CCO2,inactive
20,COc1ccc(-c2nc(CCNC(=O)c3ccc(Br)o3)cs2)cc1,inactive
21,COCCNc1cc(-c2ccccc2)nc2cc(-c3cccc(F)c3)nn12,30% (active)
22,CCCCOC(=O)CCCc1ccc([N+](=O)[O-])cc1[N+](=O)[O-],inactive

row,Compound,inhibition
1,COC(=O)C1=C(Nc2ccc(C)cc2)C=C(C)C(C(=O)OC)C1c1ccc(F)cc1 (centres undefined),37.5% (active)
2,Cc1ccc(N2CCN(S(=O)(=O)c3ccc(F)cc3)CC2)c(C)c1,inactive
3,COc1cc(NC(=S)NCCSc2ccc(C)cc2)cc(OC)c1,24% (active)
4,O=C(/C=C/NNC(=O)c1cccc(Br)c1)c1ccccc1,50% (active)
5,Brc1ccc(C2CC(c3ccccc3)=Nc3ccccc3N2)cc1 (centres undefined),34.5% (active)
6,COc1ccccc1N1CCN(c2ncnc3sc(C)c(-c4ccccc4)c23)CC1,inactive
7,CCC1(C)Cc2c(sc3[nH]c(=S)n(Cc4ccccc4)c(=O)c23)CO1 (centres undefined),inactive
8,O=C(Nc1nnc(SCc2ccc(Cl)cc2Cl)s1)C1COc2ccccc2O1 (centres undefined),inactive
9,Cc1cc(Oc2ccc(Cl)cc2)nc(SCC(=O)c2ccccc2)n1,28% (active)
10,CCN(C(=O)COc1ccc(C(=O)c2ccccc2)cc1)c1ccccc1,29% (active)
11,CN(C)S(=O)(=O)N1CCC(Oc2cccc(C(=O)NCCCC3CCCC3)c2)CC1,inactive
12,COc1ccc(C2CC(c3cccs3)=Nc3ccccc3S2)cc1OC (centres undefined),33% (active)
13,CCOC(=O)Cc1cc(=O)[nH]c(=O)[nH]1,inactive
14,COc1ccc(/C=C2\CCc3ccccc3C2=O)c(OC)c1OC,inactive
15,CSc1cccc(NC(=S)N(C(C)C)C(C)c2ccccn2)c1 (centres undefined),24.5% (active)
16,CN(CCC(=O)Nc1cc(S(=O)(=O)N(C)C)ccc1Cl)CC(=O)Nc1ccc(F)cc1,42% (active)
17,CCOC(=O)c1c(NC(=O)CCCN2CCOCC2)sc2c1CC(C)(C)OC2,inactive
18,Cc1ccc(SCC(=O)c2cc(C)c(OC(=S)N(C)C)c(C)c2)cc1,34% (active)
19,Cc1onc(-c2ccc(Cl)cc2)c1-c1ccnn1S(=O)(=O)c1ccc(Cl)cc1,46.5% (active)
20,Cc1ccc(C(=O)/C=C/c2c(C)nn(-c3ccccc3)c2Cl)cc1,inactive

# Reference: PubChem BioAssay AID492997 (Johns Hopkins Ion Channel Center, 2010)
